This passage reports inhibition results from PubChem BioAssay AID1259343 (VanderVen Lab, College of Veterinary Medicine, Cornell …, 2017).

Molecules are shown by their SMILES. Hit rate of the full screen: of about 6,200 compounds, about 2,900 (47%) were called active. The set was probably picked from earlier hits. The list shows a part of the results. A number with no mark means an inactive call. Rule as the data show it: active = inhibition above about 50%; inactive = the rest.

The assay can be described thus: Mycobacterium tuberculosis growth inhibition, primary screen (AID 1259343). As to conditions: inhibition: at 10 µM, hits give high values; outcome: 10 uM.
On to `CN(C)c1cc(C(=O)NCc2ccc(Cl)s2)ccn1`, for which the inhibition – broadly, the change of the read-out against control, counted positive when it falls – was -1.2%.
With `COCCCNC(=O)CSc1nnc(Nc2ccccc2Cl)s1` the figure was 80.1% (active); with `O=C1NC(=S)SC1=Cc1ccc(F)cc1`, 32.6%.
With `OC(CN1CCOCC1)Cn1c2ccc(Br)cc2c2cc(Br)ccc21` (configuration not stated) the figure was 86.8% (active).
Next, `CCc1ccc(C(=O)NCc2ccc(C#N)cc2)o1`: 12.2%; `Cc1cc(Nc2cccc(=O)[nH]2)n(-c2ccc(Cl)c(Cl)c2)n1`: 49.9%.
As to `CNC(=O)COc1ccc(Oc2ccc(C)cc2)cc1`, the inhibition was 25.8%.
Take `CC1CCc2nc(NC(=O)CSC(=S)N3CCCCC3C)sc2C1` (configuration not stated): the inhibition was 32.5%.
With `CCc1ccc(NC(=O)CNc2ccc(F)c(F)c2F)cc1` the figure was 96.5% (active).
With `Cc1cccc2c(=O)[nH]c(Cn3nnn(-c4cccs4)c3=O)nc12`, the inhibition is -0.78%.
With `Cc1cccc(-n2ncc3c(=O)[nH]c(-n4nc(C)cc4N)nc32)c1` the figure was 102% (active); with `FC(F)Sc1ccc(NC(=S)NN2CCCCC2)cc1`, 28.6%; with `Cn1c(=O)oc2cc(NC(=O)C3CCCC(C(F)(F)F)C3)ccc21` (configuration not stated), -34.1%.
Consider `Cc1sc2nc[nH]c(=S)c2c1-c1ccccc1`, for which the inhibition is 87.7% (active).
Next, `COc1ccc(C(=O)c2ccccc2)c(O)c1O`: 68.3% (active).
With `CC(C)Oc1cccc(C(=O)C2CCCN(C(=O)/C=C/c3cccs3)C2)c1` (configuration not stated) the figure was -2.95%.
With `O=C(O)c1cc(-c2ccccc2F)nc2cc(-c3ccccc3)nn12`, the inhibition is 71.8% (active).
Next, `COC(=O)c1ccc(CSc2ncnc3c2nnn3Cc2ccccc2)o1`: 26.9%; `CC1CN(c2ccc(C(=O)NC(c3ccccc3)c3ccc(Cl)cc3)cn2)CCN1` (configuration not stated): 33.2%; `CCc1ccc(S(=O)(=O)c2cnc3ccc(C)cc3c2N2CCC3(CC2)OCCO3)cc1`: 67.2% (active).
With `Cc1cc(C2=NNC(=NCc3ccco3)SC2)c(C)n1Cc1ccco1` the figure was -40.5%; with `Cc1c(C(=O)NCc2ccc(Cl)c(Cl)c2)sc(=O)n1Cc1ccccc1F`, -10.2%.
Next, `O=C(COCC(F)(F)F)Nc1ccc2c(c1)C(=O)CCC2`: 81.5% (active); `O=C(NCCc1ccc(Cl)cc1Cl)c1cn[nH]c1`: 91.4% (active).
As to `O=S(=O)(Nc1ccc(OC(F)F)c(Cl)c1)c1ccc(Cl)s1`, the inhibition is 79.2% (active).
Next, `O=S(=O)(Nc1ccc(Cl)cc1F)c1ccc(Cl)s1`: -6.72%; `Cc1ccc(-c2noc(CC#N)n2)cc1`: 77.1% (active).
With `Cc1cc(NC(=O)Cc2cc(-c3ccc4c(c3)CC(C)O4)on2)no1` (configuration not stated) the figure was 34.1%; with `C=CCN=c1scc(-c2ccc(C)c(C)c2)n1N=Cc1cccnc1`, -28%; with `N#CC(C#N)=NNc1ccc2c(c1)OCCO2`, 70.3% (active).
Regarding `Cc1ccc(S(=O)(=O)CCC(=O)Nc2ccc(C)c(C)c2)cc1`, the inhibition was 68% (active).
Turning to `Cc1cnc(C)c(Nc2nc(C(N)Cc3ccc(Cl)cc3)cs2)n1` (configuration not stated), the inhibition is 78.6% (active).
Next, `Cc1cc2c(cc1C)C(=O)C(N1CCOCC1)=C(c1ccccc1)C2=O`: 40.4%; `CC(C)(Cc1c[nH]c2ccc(Cl)cc12)NCCOc1ccccc1OCC1CC1`: 46.8%; `C(=Nn1c(-c2ccccc2)csc1=NC1CCCCC1)c1ccccn1`: -31.1%.
With `CN1CCN(c2ccc3nc(-c4c(N)c5c(F)cccc5[nH]c4=O)[nH]c3c2)CC1` the figure was 30.7%.
With `O=C1NC(=O)C(=Cc2ccc(F)cc2)S1` the figure was -10.1%.
In the case of `NC(=O)COc1cccc(CN2CCCSc3ccccc32)c1`, the inhibition was 35.4%.
Next, `c1ccc(-c2nc3c(NC4CCCCC4)nccc3[nH]2)cc1`: 76.1% (active); `N#CCOc1ccc(CNc2ncc(Br)cn2)cc1`: 33.8%; `COc1ccc(Nc2nc3c(C)cccn3c(=O)c2/C=N\Nc2ccccc2)cc1`: 88.8% (active).
With `CC(C)(C)c1csc(NC(=O)CC2OCCc3ccsc32)n1` (configuration not stated) the figure was 22.8%; with `CN(Cc1ccc2nonc2c1)c1nccc(CCC(F)(F)F)n1`, 31.6%; with `CCc1nnc(N/N=C\c2cc(Cl)c(OCc3ccccc3F)c(OC)c2)n1N`, 51.4% (active).
Next, `Cc1ccc(-c2nc(C)c(C(C)C)c(N3CCNCC3)n2)cc1`: 44%; `Fc1cc(NCc2ccccc2)nc(NCc2ccccc2)n1`: 13.7%.
For the compound `Cc1cc(NC(=O)C23CC4CC(CC(C4)C2)C3)n(-c2nc(C)c(C)c(=O)[nH]2)n1`, the inhibition is 14.6%.
Turning to `Cc1nc(-n2nc(-c3ccco3)cc2NC(=O)C2CC2)[nH]c(=O)c1C`, the inhibition is 99.8% (active).
With `CCCc1cc(=O)[nH]c(-n2nc(C)cc2NC(=O)C2CC2)n1` the figure was 101% (active); with `CC(C)c1ccc(NS(=O)(=O)C2CC2)cc1`, 30.9%; with `CC1CCc2c(sc3nc(C(C)N4CCOCC4)[nH]c(=O)c23)C1` (configuration not stated), 49.6%.
For `O=C(NC1CCCCC1)c1ccc(C(F)(F)F)nc1`, the inhibition was 57.1% (active).
Next, `Fc1cccc(-c2cnnc(N[C@@H]3C[C@H]3c3ccccc3)n2)c1`: 19.2%; `CC(NCC1(c2ccccc2)CCCC1)c1nnc(-c2ccccc2)o1` (configuration not stated): -0.11%; `O=C(Nc1ccc(-c2ccco2)cc1)C1CCCN(C(=O)CCN2CCCO2)C1` (configuration not stated): 82.8% (active).
With `Cc1cc(=O)[nH]c(-n2nc(C3CC3)cc2NC(=O)COc2ccc(F)cc2)n1` the figure was 99.9% (active); with `CCn1cnnc1CCNS(=O)(=O)NCc1ccccc1`, -1.72%; with `CC(=O)c1ccc(OC(=O)COc2ccc(Oc3ccc(C)cc3)cc2)cc1`, 88.7% (active).
Next, `S=c1[nH]c(-c2ccccc2)c(-c2ccccc2)[nH]1`: 18.6%; `Cc1nn(-c2ccc(C(F)(F)F)cc2)c(C)c1[C@@H]1C=C[C@@H](NCc2ccc(N(C)C)cc2)C1`: 78.3% (active).
Regarding `O=C(NC1CCc2ccccc21)c1ccc(-c2ccc3c(c2)OCCO3)s1` (configuration not stated), the inhibition was 34.8%.
Next, `O=C(Cc1c(F)cccc1Cl)Nc1nc2c(s1)CCCC2`: 95.5% (active).
As for `COc1ccc(-n2nnc3c(SCc4cccc(Cl)c4)ncnc32)cc1`, the inhibition is -33.7%.
With `CCc1cc(=O)[nH]c(-n2nc(C)cc2N)n1` the figure was 83.4% (active); with `O=C(NNc1cccc(Cl)c1)[C@@H]1CCCN1c1nccc(Nc2ccccc2)n1`, 91.9% (active); with `CCC(=O)C1=C(c2ccc(Br)cc2)N(C(=O)CC)n2cnnc2S1`, 8.79%.
Next, `Cc1nn(-c2ccccc2)c2[nH]cc(C(=O)Nc3ccccc3)c(=O)c12`: 53.1% (active).
Consider `COC(=O)C1CCN(C(=O)COc2ccc3ccccc3c2Br)CC1`, for which the inhibition is -1.48%.
With `Cc1cccc(OCCN(C)C(=O)/C=C/c2ccc3c(c2)OCO3)c1` the figure was 34.9%; with `CCc1cc(OCCCCn2cnc3ccccc3c2=O)ccc1Cl`, 64.6% (active).
Next, `CC1CCC(NC(=O)COc2ccccc2Br)CC1` (configuration not stated): 42.5%; `Cc1ccc(C(=O)Nc2cc(C)nn2-c2nc(C)cc(=O)[nH]2)cc1`: 101% (active); `CCOC(=O)c1nn(-c2ccccc2)c(=O)c2c(NC(=O)CCCCl)scc12`: 61.2% (active).
`CCCCS(=O)(=O)NCCOc1ccc(C)cc1`: the inhibition is 75% (active).
Next, `CCN1CCN(Cc2ccc(-c3cc4c(N[C@H](C)c5ccccc5)ncnc4[nH]3)cc2)CC1`: 16.6%; `Cc1nn(-c2ccccc2)c2[nH]c(=O)c(C#N)c(-c3cccs3)c12`: 64.4% (active); `COCCCNC(=O)c1nn(-c2ccc(F)cc2)c2ncccc12`: 42.3%.
With `Nc1ccc2oc(-c3cc(F)c(F)cc3Cl)nc2c1` the figure was -28%.
Next, `Cc1cccc(-c2ccc(NC(=O)C3CCN(C(=O)CC4=CCCCC4)CC3)cc2)c1`: 90.9% (active); `O=[N+]([O-])c1ccc(N2CCN(Cc3c(F)cccc3Cl)CC2)cc1`: 86.5% (active).
Turning to `O=C(CCS(=O)(=O)c1ccc(Cl)cc1)NCCC1=CCCCC1`, the inhibition was 79% (active).
Next, `O=C(Nc1nnc(C2CC2)s1)N1CCC(Cc2cccc(F)c2)CC1`: -2.76%; `Cc1cccc(-c2ccc(NC(=O)C3CCN(C(=O)c4cnsn4)CC3)cc2)c1`: 91.7% (active).
With `Oc1ccccc1CN1CCCn2cccc2C1c1cccc(C(F)(F)F)c1` (configuration not stated), the inhibition is 22.1%.
With `Cc1ccc(CSc2ncnc3c2nnn3Cc2ccccc2)cc1` the figure was -28.1%.
Next, `CCCCNC(=S)N(C)N=Cc1c(F)c(F)c(F)c(F)c1F`: 58% (active); `Oc1ccc(C=Nc2ccc3oc4ccccc4c3c2)c(O)c1O`: 95% (active).
With `O=C1C(=Cc2cccs2)CCC1=Cc1cccs1` the figure was 103% (active); with `O=C(NC1CC1)c1c(NC(=O)C23CC4CC(CC(C4)C2)C3)sc2c1CCCC2`, 41.1%.
Take `Cc1ccc(S(=O)(=O)NCCc2sc(-c3ccc(Cl)cc3)nc2C)s1`: the inhibition is 76.3% (active).
For `Cn1c(CSc2ccccc2)nc2ccccc21`, the inhibition is 39%.
Next, `O=C(Cc1cnn(-c2ccccc2)c1)NCC1CCCCC1`: 45%; `O=C1N(Cc2ccccc2)C(c2ccc(C(F)(F)F)cc2)C1(F)F` (configuration not stated): 79.7% (active).
With `c1ccc(-c2nnc(SCc3nnc(-c4ccco4)o3)o2)cc1` the figure was 69.9% (active); with `CCCCCOc1cc(C)ccc1S(=O)(=O)N1CCCC1`, 41.6%; with `O=C1NC(=S)SC1=Cc1c(F)cccc1Cl`, 83.6% (active).
For the compound `Cc1ccc(C(=O)c2ccc(CC(=O)O)n2C)cc1`, the inhibition was 52.8% (active).
With `CCOc1ccc(Nc2nc(-c3c(C)nc4ccccn34)cs2)cc1` the figure was 61.2% (active); with `CCCCCCCSc1nnc2[nH]c(=O)cc(N)n12`, “inactive”; with `N#Cc1ccc(NC(=O)NC2CC2c2c(F)cccc2F)cc1` (configuration not stated), 51.6% (active).
In the case of `Cn1c2ccccc2n2c3ncccc3c(=O)c(C#N)c12`, the inhibition is 41.8%.
With `CC(=O)NS(=O)(=O)c1ccc(N)cc1` the figure was 60.2% (active).
